Reference: PubChem BioAssay
Activity calls are given as the source filed them. No stated cut-off is given here; in the data, active means inhibition above about 30%; inactive means the rest.

assay: growth suppression of yeast trafficking mutant, preliminary HTS, modulators of trafficking downstream of Golgi apparatus project, 1536-format plate, OD 615 nm (AID 637); details: yeast transport mutant growth, absorbance 615 nm, 18 h; hits give high values

inhibition, inactive:
CCC(c1nnnn1CCOC)N(Cc1ccc(C)cc1)Cc1cc2cc(OC)ccc2[nH]c1=O (stereo unspecified) -1.77%
COc1ccccc1-c1nnc(SCc2ccccn2)n1C 9.37%
CCCCOCCCNC(=O)c1ccccc1OCC -4.67%
COCCOC(=O)C1=C(C)Nc2ncnn2C1c1ccc(F)cc1 (stereo unspecified) -1.48%
CCCCOc1ccc(C(=O)Nn2cnnc2)cc1 -2%
O=C(CNS(=O)(=O)c1ccc(Br)s1)N1CCN(c2ncccn2)CC1 -1.31%
CCN(CC)CCCN(Cc1cc2cc(OC)ccc2[nH]c1=O)C(=O)Nc1ccccc1 -1.97%
CN(C)CCCn1c(N)c(C#N)c2nc(C#N)c(C#N)nc21 -1.75%
CCOC(=O)C(C)(C)Sc1nc2c(cnn2-c2ccc(C)cc2)c(=O)[nH]1 -0.79%
COC(=O)c1ccc(CSc2nnc(-c3ccncc3)o2)o1 1.48%
CC1(C)Cc2nc3oc4c(N(CCO)Cc5ccccc5)ncnc4c3cc2CO1 -4.33%
CCCCc1n[nH]c2c1C(=O)CC(C)(C)C2 0%
CCOc1ccc(NC(=O)C2CC(=O)N(C(C)C)C2)cc1 (stereo unspecified) 0.49%
C=C(C)CSc1nnc(-c2cccc(S(=O)(=O)N(C)C)c2)n1-c1cc(OC)ccc1OC -2.55%
N#Cc1c(NC(=O)c2ccc(Br)o2)n(-c2ccccc2)c2nc3ccccc3nc12 2.46%
CCCC(=O)Nc1cc(C)c(NC(=O)c2ccccn2)cn1 -0.32%
